Hits are enriched below; roughly 1.2% of the tested compounds scored in any of these assays.
RGS8-Gao: regulators of human RGS8-Galphao interaction. P09471. multiplexed bead flow cytometry, RGS8-Galphao binding; actives lie on both sides. response (percent of control binding), % at 10 µM. actives 0.34% (n = 220,000). AID 1423; in the data active means response below about 60% or above about 140%; inactive means in between;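 further: Galphao activated as the GDP aluminium fluoride complex binding bead-coupled RGS8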
Target sequence (P09471 whole entry, looked up): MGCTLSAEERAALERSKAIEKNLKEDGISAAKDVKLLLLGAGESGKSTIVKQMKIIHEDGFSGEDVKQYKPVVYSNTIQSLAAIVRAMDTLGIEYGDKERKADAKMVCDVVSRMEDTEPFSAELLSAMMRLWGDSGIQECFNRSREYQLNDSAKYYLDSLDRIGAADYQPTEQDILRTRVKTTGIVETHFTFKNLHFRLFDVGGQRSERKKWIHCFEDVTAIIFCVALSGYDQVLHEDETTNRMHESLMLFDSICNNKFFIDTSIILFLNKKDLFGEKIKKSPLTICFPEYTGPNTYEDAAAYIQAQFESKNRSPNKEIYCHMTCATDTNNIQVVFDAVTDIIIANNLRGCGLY
Avidin bead fluor: avidin bead compound fluorescence profile | Avidin beads, compound fluorescence 488/530 nm, flow cytometry; hits give high values | fluorescence (KMESF) at 10 µM | actives 0.38% (n = 220,000) | AID 1775; in the data active means fluorescence above about 47
RGS16-Gao: regulators of human RGS16-Galphao interaction; O15492+P09471; binding response (% of control), % at 10 µM; bead-based flow cytometry RGS16-Galphao binding, fluorescence; actives lie on both sides; AID 1441; actives 0.38% (n = 220,000);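 further: Galphao activated by GDP with aluminum fluoride before binding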
Target sequence (O15492 whole entry, looked up): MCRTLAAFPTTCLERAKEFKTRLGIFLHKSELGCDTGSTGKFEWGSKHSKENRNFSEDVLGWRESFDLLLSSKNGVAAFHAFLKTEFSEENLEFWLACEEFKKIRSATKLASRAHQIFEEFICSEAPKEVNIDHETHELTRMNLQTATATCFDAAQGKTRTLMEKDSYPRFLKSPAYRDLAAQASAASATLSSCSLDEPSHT
Target sequence (P09471 whole entry, looked up): as the sequence (P09471 whole entry, looked up) above
RGS4-Gao reg: human RGS4-Galphao interaction regulation. actives 0.33% (n = 220,000). Multiplexed bead flow cytometry, RGS4-Galphao binding; actives lie on both sides. P09471. AID 1415. binding response (% of control), % at 10 µM; in the data active means binding response below about 49% or above about 150%; inactive means in between;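 further: fluorescent Galphao activated with aluminum fluoride binding bead-coupled RGS4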
GSH bead fluor: GSH bead compound fluorescence profile; actives 0.25% (n = 190,000); GSH beads flow cytometry, compound fluorescence 488/530 nm; hits give high values; fluorescence (KMESF) at 10 µM; AID 1776; in the data active means fluorescence above about 89;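 further: glutathione beads carrying GST-tagged Bcl family fusion proteins plus one bare bead set; values are compound well signal with DMSO vehicle wells as background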
RGS7-Gao reg: regulators of human RGS7-Galphao interaction. P09471. Multiplexed bead flow cytometry, RGS7-Galphao binding; actives lie on both sides. binding response (% of control), % at 10 µM. actives 0.35% (n = 220,000); in the data active means binding response below about 49% or above about 150%; inconclusive means no clear call, values can overlap the other calls; inactive means in between;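 further: fluorescent Galphao held in activated GDP-AlF4 state binding bead-coupled RGS7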
RGS4-Gao HTS: modulates binding between human RGS4 and Galphao. multiplexed bead flow cytometry, RGS–Galpha-o binding. actives 99% (n = 1,600). shares compounds with RGS16-Gao. AID 1504. RGS4–Galpha-o binding response, % at 10 µM;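 further: fluorescently labeled Galpha-o bound to GDP with aluminium fluoride binding biotinylated RGS beads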
Biotin-avidin: counter-screen: compounds disrupting biotin binding to avidin beads; shares compounds with RGS16-Gao; streptavidin beads, fluorescein-biotin binding, flow cytometry; inhibition, % at 10 µM; 1,700 tested, under 10 active; AID 1783;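 active means inhibition above 50%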;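 further: median green fluorescence of gated singlet beads compared with DMSO control wells; 0% = DMSO wells and 100% = complete loss of bead fluorescence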
RGS8-Gao single: RGS8-Galphao interaction regulation, single point confirmation; shares compounds with RGS16-Gao; bead-based flow cytometry RGS8-Galphao binding, fluorescence; actives lie on both sides; binding response (% of control), % at 10 µM; actives 3% (n = 1,700); AID 1836; in the data active means binding response below about 72% or above about 130%; inactive means in between;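 further: Galphao activated as GDP AlF4 complex before binding bead RGS8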
RGS7-Gao single: RGS7-Galphao interaction regulation, single point confirmation; AID 1837; bead-based flow cytometry RGS7-Galphao binding; actives lie on both sides; actives 7.8% (n = 1,700); shares compounds with RGS16-Gao; response (percent of control binding), % at 10 µM; in the data active means response below about 75% or above about 130%; inactive means in between;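 further: fluorescent Galphao activated with GDP and aluminum fluoride binding bead-coupled RGS7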
RGS16-Gao conf: confirmation of regulators of human RGS16-Galphao interaction. bead-based flow cytometry, RGS16-Galphao binding; actives lie on both sides. actives 4% (n = 1,700). shares compounds with RGS16-Gao. AID 1838. response (% of control binding), % at 10 µM; in the data active means response below about 74% or above about 130%; inactive means in between;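 further: Galphao activated as the GDP aluminium fluoride complex binding bead-coupled RGS16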
RGS4-Gao single: RGS4-Galphao interaction regulation, single point confirmation | shares compounds with RGS16-Gao | RGS4-Galphao binding, multiplexed bead flow cytometry; actives lie on both sides | binding response (% of control), % at 10 µM | actives 4% (n = 1,700) | AID 1840; in the data active means binding response below about 74% or above about 130%; inactive means in between
RGS19-Gao conf: confirmation of regulators of human RGS19-Galphao interaction | actives 5% (n = 1,700) | bead-based flow cytometry RGS19-Galphao binding; actives lie on both sides | shares compounds with RGS16-Gao | response (percent of control binding), % at 10 µM; in the data active means response below about 50% or above about 160%; inactive means in between;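 further: 100% = no compound control and 0% = blank background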
Starred values were filed as active, the others as inactive; ? = inconclusive; nt = not tested or not shown; [ ] = remark or other dose. Unless noted, how the calls were made is not given here.

SMILES	RGS8-Gao	Avidin bead fluor	RGS16-Gao	RGS4-Gao reg	GSH bead fluor	RGS7-Gao reg	Biotin-avidin	RGS8-Gao single	RGS7-Gao single	RGS16-Gao conf	RGS4-Gao single	RGS19-Gao conf	others
COC(=O)c1c(C(=O)NCc2ccccc2)ncn1CC(O)COc1ccccc1 (stereo not drawn)	95.6	9	-175.5*	58.0	15	85.9	-0.5	83.1	73.7*	79.5	79.0	74.8	RGS4-Gao HTS=58.0*
CC(=O)c1cc(C#N)c(SCC(=O)OC(C)(C)C)nc1C	102.8	138*	108.6	116.5	26	183.1*[activator]	0.6	97.1	97.2	95.9	99.2	86.0	RGS4-Gao HTS=116.5*
C/C(=N/NC(N)=S)c1ccc(Br)s1	94.8	10	91.6	92.8	19	91.1	nt	nt	nt	nt	nt	nt
O=C(CSc1n[nH]c(-c2ccccc2O)n1)N1CCOCC1	97.6	3	101.9	101.0	11	101.6	nt	nt	nt	nt	nt	nt
CCc1cccc(CC)c1NC(=O)C1CC(=O)N(c2ccc3c(c2)OCCO3)C1 (stereo not drawn)	107.4	2	-578.3*	85.8	8	87.8	nt	nt	nt	nt	nt	nt	RGS4-Gao HTS=85.8*
O=[N+]([O-])c1cc(C(F)(F)F)cc([N+](=O)[O-])c1NCCNC(=S)Nc1cccc(F)c1	98.4	6	101.7	97.0	nt	?	nt	nt	nt	nt	nt	nt
Cn1c(=O)c(=O)n(C)c2cc(S(=O)(=O)NCCOc3ccccc3)ccc21	102.2	11	102.5	99.4	22	91.2	nt	nt	nt	nt	nt	nt
COc1ccccc1NC(=O)c1ccc2c(c1)nnn2C	104.6	23	110.7	103.0	10	102.7	nt	nt	nt	nt	nt	nt
Cc1cccc(NS(=O)(=O)c2cc(C(=O)OC(C)C(=O)NCc3ccc4c(c3)OCO4)ccc2C)c1 (stereo not drawn)	100.2	20	99.1	102.7	17	101.2	nt	nt	nt	nt	nt	nt
CC(NC(=O)c1ccc2nc[nH]c2c1)c1ccccc1 (stereo not drawn)	106.5	11	112.0	102.8	25	109.0	nt	nt	nt	nt	nt	nt
Clc1c(Cl)c(Cl)c2n[nH]nc2c1Cl	99.5	6	100.2	100.2	nt	?	nt	nt	nt	nt	nt	nt
CCSc1nnc(NC(=O)C(CC)Oc2ccccc2)s1 (stereo not drawn)	95.8	36	96.4	96.4	23	92.5	nt	nt	nt	nt	nt	nt
COc1ccc(-n2ncc3c(=O)n(CC(=O)Nc4ccc(S(=O)(=O)N5CCOCC5)cc4)cnc32)cc1	99.0	3	96.8	99.1	11	96.7	nt	nt	nt	nt	nt	nt
CCOC(=O)C1=C(N)OC2=C(C(=O)CCC2)C1c1ccccc1OCC (stereo not drawn)	96.8	172*	111.2	134.6	34	295.8*[activator]	-0.2	97.4	93.1	97.1	99.4	98.6	RGS4-Gao HTS=134.6*
c1ccc(CCc2nc3ccccc3[nH]2)cc1	95.5	11	100.0	91.1	11	92.6	nt	nt	nt	nt	nt	nt
O=C(N/N=C/c1cc([N+](=O)[O-])ccc1O)c1cc(-c2ccccc2)nc2ccccc12	67.4	2	33.9	54.2	11	42.5*	-0.4	98.9	97.3	97.8	100.9	92.0	RGS4-Gao HTS=54.2*
CCOc1ccc(C2NC(=O)NC(C)=C2C(=O)OC)cc1C (stereo not drawn)	nt	nt	nt	nt	29	nt	1.9	101.9	100.0	101.5	103.8	95.3
CC(C)CC(=O)NC1(C(F)(F)F)C(=O)N(CC(C)C)C2=C1C(=O)CC(C)(C)C2 (stereo not drawn)	154.9*[activator]	3	167.4	164.9*[activator]	9	169.0*[activator]	0.5	96.4	88.3	93.3	94.0	79.8
CCCS(=O)(=O)N1CCN(C(=O)c2cccnc2)CC1	68.0	6	72.9	56.5	14	47.7*	nt	nt	nt	nt	nt	nt	RGS4-Gao HTS=56.5*
CC(C)c1ccc2oc3nc(N)c(C(=O)O)cc3c(=O)c2c1	95.8	8	97.3	96.7	67	98.4	nt	nt	nt	nt	nt	nt
CC(=O)C12C3C4C(C5C1C3C5(Br)C41OCCO1)C21OCCO1 (stereo not drawn)	86.5	7	22.5*	92.9	8	89.9	-2.0	112.4	117.1	112.2	112.6	99.0	RGS4-Gao HTS=92.9*
CCCCNC(=O)C1CCN(S(=O)(=O)N2CCOCC2)CC1	101.3	8	98.5	98.4	22	100.9	nt	nt	nt	nt	nt	nt
CN1CCN(NC(=O)CC(C)(C)C)CC1	96.0	8	91.1	91.0	16	?	nt	nt	nt	nt	nt	nt
COC(=O)c1ccccc1NC(=O)CN1C(=O)CSC1=O	nt	nt	nt	nt	41	nt	1.3	100.3	99.2	99.6	99.0	89.1
O=C(COC(=O)c1ccc(OC(F)F)cc1)NCCCN1CCCC1=O	100.4	6	101.1	101.3	nt	?	nt	nt	nt	nt	nt	nt
SMILES	RGS8-Gao	Avidin bead fluor	RGS16-Gao	RGS4-Gao reg	GSH bead fluor	RGS7-Gao reg	Biotin-avidin	RGS8-Gao single	RGS7-Gao single	RGS16-Gao conf	RGS4-Gao single	RGS19-Gao conf	others
Cc1onc(-c2c(Cl)cccc2Cl)c1C(=O)c1ccccc1	106.2	3	104.4	105.8	nt	?	nt	nt	nt	nt	nt	nt
CSCC[C@H](NC(=O)C1=NN(c2c(F)c(F)cc(F)c2F)C(=O)CC1)c1nc2ccccc2[nH]1	105.4	nt	107.5	106.0	nt	?	nt	nt	nt	nt	nt	nt
O=C(NCC1(c2ccccc2)CCCC1)C(=O)N1CCOCC1	66.4	12	21.4*	83.4	12	81.0	0.0	102.3	106.3	104.9	104.0	79.6	RGS4-Gao HTS=83.4*
COc1ccc(CNC(=O)c2c(F)c(F)c(F)c(F)c2F)cc1	58.1*	6	97.1	93.2	12	51.2	0.0	98.8	92.2	100.0	96.7	91.1	RGS4-Gao HTS=93.2*
COc1ccc(S(=O)(=O)N(C)C)cc1NC(=O)CSc1nnc(-c2cccnc2)o1	100.1	11	97.6	83.1	16	?	nt	nt	nt	nt	nt	nt
CCS(=O)(=O)N1CCC(C(=O)NCc2ccc(OC)cc2)CC1	105.6	12	117.5	106.0	15	106.7	nt	nt	nt	nt	nt	nt

Assay outcomes (PubChem)
